The text below walks through data of PubChem BioAssay (EPA / NIEHS).

The structures appear in SMILES notation. Activity calls are given as the source filed them. How the source made its calls: active means hit-call score of the fitted dose curve at least 0.9, where 1 is the maximum; inactive means score below 0.9.

A word on the AC50: it is the concentration giving half of the maximal activity seen.

Common to all, as to details: mRNA level, 48 h; actives raise or lower the signal
Read-out in assay [1]: Caspase-3 (Homo sapiens) (UniProt P42574)
In words: LTEA_HepaRG_CASP3: Life Technologies and Expression Analysis (LTEA) Assay for cysteine-aspartic acid protease (CASP3) using HepaRG (AID 2283477). In short, it runs like this:
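HepaRG, 48 h exposure, 8 conc. (top 100 uM, half-log steps, duplicate), 0.5% DMSO vehicle; qRT-PCR of CASP3 transcript, housekeeping-normalised (ACTB/GAPDH/POLR2A); bidirectional curve fit vs DMSO baseline.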

Read-out in assay [2]: Cytochrome P450 (CYP1A2), CYP1A2 (gene 1544)
In words: LTEA_HepaRG_CYP1A2: Life Technologies and Expression Analysis (LTEA) Assay for Cytochrome P450 (CYP1A2) using HepaRG (AID 2283479). In short, it runs like this:
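HepaRG, 48 h exposure, top 100 uM, half-log 8-pt, 0.5% DMSO vehicle, duplicates. Readout: TaqMan qRT-PCR of CYP1A2 mRNA, housekeeping-normalized (ACTB/GAPDH/POLR2A). Gain/loss fit relative to DMSO baseline.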

Read-out in assay [3]: cysteine-aspartic acid protease (CASP8), CASP8 (gene 841)
In words: LTEA_HepaRG_CASP8: Life Technologies and Expression Analysis (LTEA) Assay for cysteine-aspartic acid protease (CASP8) using HepaRG (AID 2283480). The method, boiled down: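 Differentiated human HepaRG cells, plated 48 h then switched to serum-free induction medium, were exposed in duplicate for 48 h to 8 half-log concentrations up to 100 uM in 0.5% DMSO. CASP8 mRNA was quantified by qRT-PCR, normalized to ACTB/GAPDH/POLR2A.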

Read-out in assay [4]: Cytochrome P450 (CYP2B6), CYP2B6 (gene 1555)
In words: LTEA_HepaRG_CYP2B6: Life Technologies and Expression Analysis (LTEA) Assay for Cytochrome P450 (CYP2B6) using HepaRG (AID 2283481). The method, boiled down: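 Read-out is CYP2B6 mRNA by TaqMan qRT-PCR, normalized to three housekeeping genes and fitted bidirectionally against 0.5% DMSO baseline. Human HepaRG cells received test chemicals for 48 h, top concentration 100 uM, half-log dilutions.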

Read-out in assay [5]: Cytochrome P450 2C19 (Homo sapiens) (UniProt P33261)
In words: LTEA_HepaRG_CYP2C19: Life Technologies and Expression Analysis (LTEA) Assay for CYP2C19 using HepaRG (AID 2283482). In short, it runs like this: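 HepaRG, 48 h chemical exposure, 8-pt half-log series from 100 uM in 0.5% DMSO, duplicates. Readout: CYP2C19 mRNA by TaqMan qRT-PCR, housekeeping-normalized. Bidirectional fit vs DMSO baseline; phenobarbital 1mM as induction control.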

Read-out in assay [6]: CYP2C8 (gene 1558)
In words: LTEA_HepaRG_CYP2C8: Life Technologies and Expression Analysis (LTEA) Assay for CYP2C8 using HepaRG (AID 2283483). In short, it runs like this: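 Differentiated human HepaRG cells were exposed for 48 h in serum-free induction medium to eight half-log concentrations up to 100 uM in 0.5% DMSO, in duplicate. CYP2C8 mRNA was measured by TaqMan qRT-PCR, normalized to ACTB, GAPDH and POLR2A, and fitted bidirectionally against DMSO.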

Read-out in assay [7]: CYP2C9 (gene 1559)
In words: LTEA_HepaRG_CYP2C9: Life Technologies and Expression Analysis (LTEA) Assay for CYP2C9 using HepaRG (AID 2283484). The method, boiled down:
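Differentiated human HepaRG cells were exposed 48 h in serum-free induction medium to eight half-log concentrations up to 100 uM in 0.5% DMSO. CYP2C9 mRNA was measured by qRT-PCR, normalized to ACTB, GAPDH and POLR2A, and fitted bidirectionally against DMSO.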

Read-out in assay [8]: CYP2E1 (gene 1571)
In words: LTEA_HepaRG_CYP2E1: Life Technologies and Expression Analysis (LTEA) Assay for CYP2E1 using HepaRG (AID 2283485). The method, boiled down: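 HepaRG cells in serum-free induction medium exposed 48 h to test chemicals, 8 half-log concentrations up to 100 uM in 0.5% DMSO, duplicate. CYP2E1 mRNA by qRT-PCR, normalized to ACTB, GAPDH, POLR2A; bidirectional fit versus DMSO.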

Read-out in assay [9]: CYP4A11 (gene 1579)
In words: LTEA_HepaRG_CYP4A11: Life Technologies and Expression Analysis (LTEA) Assay for CYP4A11 using HepaRG (AID 2283486). In short, it runs like this: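 CYP4A11 transcript levels were quantified by TaqMan qRT-PCR after HepaRG human liver cells were treated for 48 hours with test chemicals (top 100 uM, half-log dilutions, 0.5% DMSO). Gain or loss of signal was fitted relative to DMSO.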

Read-out in assay [10]: Cytochrome P450 3A4 (Homo sapiens) (UniProt P08684)
In words: LTEA_HepaRG_CYP3A4: Life Technologies and Expression Analysis (LTEA) Assay for CYP3A4 using HepaRG (AID 2283487). In short, it runs like this:
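CYP3A4 transcript measured by TaqMan qRT-PCR and normalized to three housekeeping genes after 48 h chemical exposure of human HepaRG cells. Top concentration 100 uM, half-log steps, 0.5% DMSO vehicle; gain or loss fitted against DMSO baseline.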

Read-out in assay [11]: DNA damage-inducible transcript 3 (DDIT3), DDIT3 (gene 1649)
In words: LTEA_HepaRG_DDIT3: Life Technologies and Expression Analysis (LTEA) Assay for DNA damage-inducible transcript 3 (DDIT3) using HepaRG (AID 2283488). The method, boiled down: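 Differentiated human HepaRG cells in serum-free induction medium were exposed in duplicate for 48 h to 8 concentrations (top 100 uM, half-log steps, 0.5% DMSO). DDIT3 mRNA measured by TaqMan qRT-PCR, normalized to ACTB/GAPDH/POLR2A; bidirectional fit versus DMSO.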

Read-out in assay [12]: Pro-epidermal growth factor (Homo sapiens) (UniProt P01133)
In words: LTEA_HepaRG_EGF: Life Technologies and Expression Analysis (LTEA) Assay for Epidermal growth factor (EGF) using HepaRG (AID 2283489). In short, it runs like this:
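qRT-PCR readout of EGF transcript after 48 h chemical exposure of HepaRG cells; eight concentrations from 100 uM down in half-log steps, duplicate wells, 0.5% DMSO vehicle. Bidirectional curve fitting against DMSO baseline.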

Read-out in assay [13]: Early growth response protein 1 (EGR1) transcription factor, EGR1 (gene 1958)
In words: LTEA_HepaRG_EGR1: Life Technologies and Expression Analysis (LTEA) Assay for Early growth response protein 1 (EGR1) transcription factor using HepaRG (AID 2283490). The method, boiled down:
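Differentiated human HepaRG cells in serum-free induction medium were exposed in duplicate for 48 h to eight concentrations (top 100 uM, half-log steps) in 0.5% DMSO. EGR1 mRNA was quantified by qRT-PCR, normalized to ACTB, GAPDH and POLR2A, and fitted bidirectionally versus DMSO.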

Read-out in assay [14]: Ezrin (EZR), EZR (gene 7430)
In words: LTEA_HepaRG_EZR: Life Technologies and Expression Analysis (LTEA) Assay for Ezrin (EZR) using HepaRG (AID 2283491). The method, boiled down: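 HepaRG, 48 h chemical exposure, 8-pt half-log series from 100 uM, 0.5% DMSO vehicle, duplicates. Read-out: EZR mRNA by TaqMan qRT-PCR (Fluidigm array), housekeeping-normalized; bidirectional curve fit vs DMSO baseline.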

Read-out in assay [15]: Cytochrome P450 3A7 (Homo sapiens) (UniProt P24462)
In words: LTEA_HepaRG_CYP3A7: Life Technologies and Expression Analysis (LTEA) Assay for CYP3A7 using HepaRG (AID 2283492). In short, it runs like this:
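CYP3A7 transcript levels were read by TaqMan qRT-PCR on Fluidigm arrays after 48 h chemical exposure of human HepaRG cells, with housekeeping-gene normalisation. Eight half-log concentrations up to 100 uM in 0.5% DMSO were tested in duplicate.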

Read-out in assay [16]: CYP3A5 (gene 1577)
In words: LTEA_HepaRG_CYP3A5: Life Technologies and Expression Analysis (LTEA) Assay for CYP3A5 using HepaRG (AID 2283493). The method, boiled down: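 Differentiated HepaRG cells in serum-free induction medium were dosed 48 h with test chemicals (8-point half-log series, top 100 uM, 0.5% DMSO, duplicate). CYP3A5 mRNA measured by qRT-PCR, normalized to ACTB, GAPDH, POLR2A; bidirectional fit versus DMSO.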

Read-out in assay [17]: Fatty Acid-Binding Protein 1 (FABP1), FABP1 (gene 2168)
In words: LTEA_HepaRG_FABP1: Life Technologies and Expression Analysis (LTEA) Assay for Fatty Acid-Binding Protein 1 (FABP1) using HepaRG (AID 2283494). In short, it runs like this:
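Differentiated human HepaRG cells were exposed in duplicate for 48 h in serum-free induction medium to 8-point half-log concentration series topping at 100 uM in 0.5% DMSO. FABP1 mRNA measured by TaqMan qRT-PCR, normalized to ACTB/GAPDH/POLR2A; bidirectional fit versus DMSO.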

Read-out in assay [18]: Cytochrome P450 4A22 (Homo sapiens) (UniProt Q5TCH4)
In words: LTEA_HepaRG_CYP4A22: Life Technologies and Expression Analysis (LTEA) Assay for Cytochrome P450 4A22 (CYP4A22) using HepaRG (AID 2283495). The method, boiled down: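 HepaRG, 48 h post-plating -> serum-free induction medium; dosed 48 h, duplicate, 8 conc. (100 uM top, half-log), 0.5% DMSO. Readout: CYP4A22 mRNA by qRT-PCR, ACTB/GAPDH/POLR2A normalization; gain/loss fit relative to DMSO.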

Read-out in assay [19]: Cytochrome P450 7A1 (Homo sapiens) (UniProt P22680)
In words: LTEA_HepaRG_CYP7A1: Life Technologies and Expression Analysis (LTEA) Assay for Cytochrome P450 7A1 (CYP7A1) using HepaRG (AID 2283496). In short, it runs like this:
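Gene expression endpoint in human HepaRG liver cells treated for 48 h with test chemicals (up to 100 uM, 0.5% DMSO). Values come from bidirectional concentration-response fitting versus DMSO.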

Chain of Cytochrome P450 3A7 (Homo sapiens) (P24462 whole entry, looked up): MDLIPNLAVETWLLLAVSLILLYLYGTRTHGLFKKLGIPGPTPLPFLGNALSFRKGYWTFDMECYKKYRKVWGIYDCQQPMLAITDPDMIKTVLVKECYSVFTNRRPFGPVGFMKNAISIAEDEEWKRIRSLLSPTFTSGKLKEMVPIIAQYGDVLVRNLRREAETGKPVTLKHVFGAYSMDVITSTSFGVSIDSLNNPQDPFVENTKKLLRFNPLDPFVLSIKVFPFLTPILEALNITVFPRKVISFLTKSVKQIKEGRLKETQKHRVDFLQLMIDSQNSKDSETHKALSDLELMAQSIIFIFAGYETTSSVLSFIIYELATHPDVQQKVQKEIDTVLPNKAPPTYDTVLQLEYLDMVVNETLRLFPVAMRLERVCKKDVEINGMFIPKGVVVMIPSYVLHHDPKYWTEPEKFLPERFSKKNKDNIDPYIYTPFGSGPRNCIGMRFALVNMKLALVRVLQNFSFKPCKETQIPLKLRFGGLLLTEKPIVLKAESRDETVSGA
Chain of Cytochrome P450 2C19 (Homo sapiens) (P33261 whole entry, looked up): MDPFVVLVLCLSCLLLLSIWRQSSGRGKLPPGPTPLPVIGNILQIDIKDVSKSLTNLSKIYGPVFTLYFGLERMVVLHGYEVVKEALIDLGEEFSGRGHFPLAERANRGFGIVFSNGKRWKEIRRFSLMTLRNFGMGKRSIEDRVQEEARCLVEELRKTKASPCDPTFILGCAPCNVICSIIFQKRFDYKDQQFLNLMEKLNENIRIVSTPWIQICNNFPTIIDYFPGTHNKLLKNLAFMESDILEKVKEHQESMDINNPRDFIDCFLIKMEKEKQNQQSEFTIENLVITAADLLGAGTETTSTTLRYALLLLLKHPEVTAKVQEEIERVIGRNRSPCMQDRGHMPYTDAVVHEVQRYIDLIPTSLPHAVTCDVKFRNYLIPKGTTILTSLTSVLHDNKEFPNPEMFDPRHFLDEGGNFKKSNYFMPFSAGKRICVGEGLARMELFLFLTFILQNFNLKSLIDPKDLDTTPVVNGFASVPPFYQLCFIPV
Chain of Caspase-3 (Homo sapiens) (P42574 whole entry, looked up): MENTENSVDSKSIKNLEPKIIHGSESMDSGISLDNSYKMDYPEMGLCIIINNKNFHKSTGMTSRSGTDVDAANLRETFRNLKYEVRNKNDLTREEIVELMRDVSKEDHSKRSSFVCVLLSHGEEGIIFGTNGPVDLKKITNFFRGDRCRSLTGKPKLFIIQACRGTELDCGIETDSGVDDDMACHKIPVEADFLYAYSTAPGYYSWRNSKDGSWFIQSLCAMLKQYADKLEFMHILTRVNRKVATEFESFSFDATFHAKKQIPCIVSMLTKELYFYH
Chain of Cytochrome P450 3A4 (Homo sapiens) (P08684 whole entry, looked up): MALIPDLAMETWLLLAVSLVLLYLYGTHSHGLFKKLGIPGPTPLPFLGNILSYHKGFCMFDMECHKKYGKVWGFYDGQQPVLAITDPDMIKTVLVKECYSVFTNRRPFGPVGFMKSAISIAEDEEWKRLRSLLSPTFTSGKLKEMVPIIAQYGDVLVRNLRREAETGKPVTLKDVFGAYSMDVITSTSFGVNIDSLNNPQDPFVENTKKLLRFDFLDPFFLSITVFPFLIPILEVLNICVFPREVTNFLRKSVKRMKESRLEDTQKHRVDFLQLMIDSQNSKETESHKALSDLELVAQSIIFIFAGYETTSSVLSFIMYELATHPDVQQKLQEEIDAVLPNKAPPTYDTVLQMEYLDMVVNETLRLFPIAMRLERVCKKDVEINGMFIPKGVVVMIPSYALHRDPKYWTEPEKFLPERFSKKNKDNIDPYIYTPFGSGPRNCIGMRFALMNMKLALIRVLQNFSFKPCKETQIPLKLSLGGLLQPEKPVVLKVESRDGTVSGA

For the compound `c1cc(-c2ccncc2)ccn1`, the call in assay [1], in assay [3], in assay [4], in assay [5], in assay [6] and in [7] was inactive. For the same compound, the compound was classed as inactive in [8], in assay [9], in assay [10], in [11], in [12] and in [13]. The compound was classed as inactive in assay [14], in [16], in [17], in [18] and in assay [19]. Besides, the AC50 in assay [2] and in [15] was 50 µM (active) throughout.

Regarding `O=C(N[C@@H](Cc1ccccc1)[C@@H](O)C(=O)N1C[C@@H](O)[C@@H](O)C1)c1cc2cc(Cl)ccc2[nH]1`, the call in [1], in assay [3], in assay [6], in assay [8], in assay [10] and in assay [12] was inactive. Besides, the outcome in assay [13], in assay [16], in assay [17] and in assay [19] was inactive. Besides, the concentration at half-maximal activity (AC50) in assay [2] was 74.1 µM (active); in [4], 11.9 µM (active); in assay [5], 4.24 µM (active); in [7], 12.5 µM (active); in [9], 89.9 µM (active); in assay [11], 73.1 µM (active). The values for the AC50 in assay [15] and in [18] were 12.6 µM (active) and 14.3 µM (active), respectively.

On to `COc1ccc(S(=O)(=O)N2C(=O)[C@@](c3ccccc3OC)(N3C[C@H](O)C[C@H]3C(=O)N(C)C)c3cc(Cl)ccc32)c(OC)c1`, for which the concentration at half-maximal activity (AC50) in [1] is 12.2 µM (active); in assay [2], 22.2 µM (active); in assay [4], 28.9 µM (active); in assay [5], 21.5 µM (active); in assay [6], 23 µM (active); in assay [7], 20.5 µM (active). Besides, the AC50 was 33.6 µM (active) in assay [8]; 26.6 µM (active) in assay [9]; 32.9 µM (active) in assay [10]; 73.8 µM (active) in assay [11]; 81.1 µM (active) in [13]; 30.4 µM (active) in [15]. Moreover, the AC50 in [16] is 13.2 µM (active); in [17], 26.9 µM (active); in assay [18], 15.8 µM (active); in assay [19] it was 21 µM (active). Besides, the compound was classed as inactive in assay [3] and in assay [12].

On to `CC(C)(C)c1cc(O)c(C(C)(C)C)cc1O`, for which the AC50 in assay [1] was 79.4 µM (active); in assay [3] it was 81.1 µM (active); in assay [11], 50 µM (active); in assay [13], 50 µM (active); in assay [17], 94.3 µM (active). In addition, the result in assay [12] and in assay [14] was inactive.

On to `Cc1ccc(C)c(C)c1`, for which the result in [1], in [2], in assay [3], in [4], in [5] and in assay [6] was inactive. For the same compound, the call in [7], in [8], in [9], in assay [10], in assay [11] and in [12] was inactive. In addition, the call in assay [13], in [15], in [16], in assay [17], in assay [18] and in [19] was inactive.
